Test results reported in PubChem BioAssay (EPA / NIEHS).
Active and inactive are the calls of the source. Rule for the calls: active = hit-call score of the fitted dose curve at least 0.9, where 1 is the maximum; inactive = score below 0.9.

Columns and labels:
[1] = target: Transcription factor E2F1 (Homo sapiens) (UniProt Q01094); assay: ATG_E2F_CIS: Attagene CIS-FACTORIAL HepG2 Assay for human E2F Transcription Factor 1 (AID 2282935); settings: HepG2 Attagene cis-reporter, E2F reporter RNA transcripts; actives raise or lower the signal
Transcription factor E2F1 (Homo sapiens), sequence (Q01094 whole entry, looked up): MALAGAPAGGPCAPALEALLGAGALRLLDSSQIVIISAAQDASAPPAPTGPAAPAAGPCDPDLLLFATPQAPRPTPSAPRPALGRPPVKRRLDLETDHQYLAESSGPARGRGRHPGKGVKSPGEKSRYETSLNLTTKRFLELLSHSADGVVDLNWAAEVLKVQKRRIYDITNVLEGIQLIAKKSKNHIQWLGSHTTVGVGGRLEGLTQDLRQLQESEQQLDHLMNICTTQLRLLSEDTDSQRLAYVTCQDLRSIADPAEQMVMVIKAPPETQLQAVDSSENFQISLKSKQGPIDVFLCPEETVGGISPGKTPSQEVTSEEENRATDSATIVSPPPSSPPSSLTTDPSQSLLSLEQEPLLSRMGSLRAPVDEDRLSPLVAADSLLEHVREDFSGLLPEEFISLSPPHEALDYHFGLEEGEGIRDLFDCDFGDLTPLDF
How it was run: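 Transient MRTU transfection of HepG2; 24 h compound exposure; RNA → oligo(dT) RT → PCR → FAM label → HpaI cut → CE fluorescence. Gain/loss of signal fit against DMSO.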

[2] = ATG_E_Box_CIS: Attagene CIS-FACTORIAL HepG2 Assay for human Enhancer Box (E-box) (AID 2282936); settings: HepG2 E-box cis-reporter transcription, actives raise or lower the signal
How it was run: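 Transiently transfected HepG2, endogenous TF-driven reporters, 24 h dosing. Readout: RT-PCR plus capillary electrophoresis of fluorescent reporter fragments. Gain or loss of signal fitted bidirectionally against DMSO baseline.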

[3] = ATG_EGR_CIS: Attagene CIS-FACTORIAL HepG2 Assay for human Early Growth Response 1 (EGR1) (AID 2282938); settings: HepG2 Attagene CIS-FACTORIAL EGR reporter mRNA; actives raise or lower the signal
How it was run: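 Fluorescent capillary-electrophoresis signal of reporter cDNA fragments serves as read-out. HepG2 cells bear transiently transfected cis-promoter reporter units and are exposed 24 h; gain- or loss-of-signal is fitted against DMSO.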

[4] = ATG_M_19_CIS: Attagene CIS-FACTORIAL HepG2 Assay for M19 Transcription Factor (Internal Marker) (AID 2282939); settings: HepG2 Attagene CIS-FACTORIAL M19 internal marker reporter; actives raise or lower the signal
How it was run: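 Internal marker readout, fitted in both directions against DMSO, from HepG2 cells carrying transfected cis-element reporter constructs; RT-PCR and capillary electrophoresis of reporter mRNA after 24 h exposure.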

[5] = ATG_ERE_CIS: Attagene CIS-FACTORIAL HepG2 Assay for Estrogen Response Element (ERE) (AID 2282940); settings: HepG2 ERE cis-reporter, Attagene RNA transcript; actives raise or lower the signal
How it was run: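 After 24 h compound treatment, RNA from transfected HepG2 cells was reverse-transcribed, reporter cDNA PCR-amplified, FAM-labelled, HpaI-cut and resolved by capillary electrophoresis. ERE-driven cis reporter transcripts reflect endogenous factors; gain or loss scored against DMSO.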

[6] = ATG_Ets_CIS: Attagene CIS-FACTORIAL HepG2 Assay for human Erythroblast Transformation Specific (ETS) (AID 2282941); settings: HepG2 ETS cis-reporter transcription, actives raise or lower the signal
How it was run: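 RT-PCR/capillary electrophoresis fluorescence read-out of reporter mRNA; HepG2 transient multi-reporter transfection; 24 h compound exposure; gain or loss of signal fitted bidirectionally relative to DMSO.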

[7] = target: Hepatocyte nuclear factor 3-beta (Homo sapiens) (UniProt Q9Y261); assay: ATG_FoxA2_CIS: Attagene CIS-FACTORIAL HepG2 Assay for human Forkhead box A2 (FOXA2) (AID 2282942); settings: HepG2 cis-reporter transcription factor activity, 24 h; actives raise or lower the signal
Hepatocyte nuclear factor 3-beta (Homo sapiens), sequence (Q9Y261 whole entry, looked up, the tested form may be a part): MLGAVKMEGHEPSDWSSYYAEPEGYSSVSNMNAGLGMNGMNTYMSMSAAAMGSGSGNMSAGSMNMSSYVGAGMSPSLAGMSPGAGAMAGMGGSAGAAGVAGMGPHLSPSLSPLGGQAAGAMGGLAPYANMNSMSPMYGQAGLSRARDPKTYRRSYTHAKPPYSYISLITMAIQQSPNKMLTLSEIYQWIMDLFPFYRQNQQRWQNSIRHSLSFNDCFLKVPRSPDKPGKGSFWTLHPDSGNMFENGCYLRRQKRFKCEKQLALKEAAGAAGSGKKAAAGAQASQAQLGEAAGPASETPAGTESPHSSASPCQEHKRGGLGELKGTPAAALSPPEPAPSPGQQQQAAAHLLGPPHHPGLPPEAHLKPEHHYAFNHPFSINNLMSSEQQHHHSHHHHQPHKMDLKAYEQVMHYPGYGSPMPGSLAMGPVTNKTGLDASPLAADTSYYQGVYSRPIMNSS
How it was run: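 Fluorescence signal of reporter cDNA fragments, separated by capillary electrophoresis, reflects endogenous transcription factor activity in transfected HepG2 after 24 h. Both increases and decreases fitted against DMSO.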

[8] = ATG_FoxO_CIS: Attagene CIS-FACTORIAL HepG2 Assay for human Forkhead box O (FoxO) (AID 2282943); settings: HepG2 Attagene cis-reporter, FoxO element, mRNA; actives raise or lower the signal
How it was run: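 Read-out: fluorescence of 6-FAM-labelled reporter cDNA fragments resolved by capillary electrophoresis. Transiently transfected HepG2 cells were dosed for 24 h; activity fitted in both directions relative to DMSO controls.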

[9] = ATG_GATA_CIS: Attagene CIS-FACTORIAL HepG2 Assay for human GATA Binding Protein (AID 2282944); settings: HepG2 GATA cis-element reporter, Attagene multiplex mRNA; actives raise or lower the signal
How it was run: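 Reporter transcripts from a GATA cis-regulated unit, among multiplexed reporters in transfected HepG2 cells, were measured by RT-PCR with capillary electrophoresis after 24 h dosing. Induction or loss scored relative to DMSO.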

[10] = ATG_GLI_CIS: Attagene CIS-FACTORIAL HepG2 Assay for human Zinc Finger Protein GLI1 (AID 2282945); settings: HepG2, Attagene cis-factorial reporter mRNA, GLI element; actives raise or lower the signal
How it was run: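 Transiently transfected HepG2 cells report endogenous transcription factor activity via cis-element-driven reporter units. After 24 h compound exposure, reporter mRNA was measured by RT-PCR with capillary electrophoresis; bidirectional fitting against DMSO baseline.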

[11] = target: Bile acid receptor (Homo sapiens) (UniProt Q96RI1); assay: ATG_IR1_CIS: Attagene CIS-FACTORIAL HepG2 Assay for human Nuclear Receptor Subfamily 1 Group H Member 4 (NR1H4), IR1 submotif (AID 2282946); settings: IR1 reporter transcription, actives raise or lower the signal
Bile acid receptor (Homo sapiens), sequence (Q96RI1 whole entry, looked up): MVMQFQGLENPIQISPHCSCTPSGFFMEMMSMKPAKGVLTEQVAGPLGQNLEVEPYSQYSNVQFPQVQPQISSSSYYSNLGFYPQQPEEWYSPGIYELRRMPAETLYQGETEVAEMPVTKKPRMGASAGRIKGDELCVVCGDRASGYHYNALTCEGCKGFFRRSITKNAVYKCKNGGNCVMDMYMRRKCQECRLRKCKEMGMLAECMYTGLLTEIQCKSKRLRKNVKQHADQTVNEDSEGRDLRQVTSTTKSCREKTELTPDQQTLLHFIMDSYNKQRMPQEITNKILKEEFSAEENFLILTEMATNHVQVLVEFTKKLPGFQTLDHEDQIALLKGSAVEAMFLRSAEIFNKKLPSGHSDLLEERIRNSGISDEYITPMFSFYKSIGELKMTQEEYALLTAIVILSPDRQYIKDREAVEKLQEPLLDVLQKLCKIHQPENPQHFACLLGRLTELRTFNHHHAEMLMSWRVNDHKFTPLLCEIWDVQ
How it was run: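 Fluorescence of capillary-separated, HpaI-digested RT-PCR reporter products gave IR1-element mRNA induction in HepG2 cells 24 h after dosing. Endogenous transcription factors drove the cis-regulated reporters; activity was fitted bidirectionally against DMSO.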

[12] = ATG_GRE_CIS: Attagene CIS-FACTORIAL HepG2 Assay for human Glucocorticoid Response Elements (GRE) (AID 2282947); settings: HepG2 GRE cis-reporter, Attagene multiplex mRNA; actives raise or lower the signal
How it was run: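 Read-out: fluorescent reporter-transcript fragments separated by capillary electrophoresis after RT-PCR. Transiently transfected HepG2 cells carrying cis-element-driven reporter units were dosed for 24 h; gain or loss of signal fitted against DMSO control.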

[13] = ATG_ISRE_CIS: Attagene CIS-FACTORIAL HepG2 Assay for human Interferon Regulatory Factor 1 (IRF1) binding to an Interferon-Stimulated Response Element (ISRE) (AID 2282948); settings: HepG2 ISRE cis-reporter (Attagene), mRNA transcription readout; actives raise or lower the signal
How it was run: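 Read-out: fluorescent RT-PCR products resolved by capillary electrophoresis, reporting endogenous transcription factor activity via ISRE-driven reporter mRNA in transfected HepG2 cells dosed for 24 h; gain or loss fitted relative to DMSO.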

[14] = ATG_M_32_CIS: Attagene CIS-FACTORIAL HepG2 Assay for M32 Transcription Factor (Internal Marker) (AID 2282949); settings: HepG2 Attagene cis-factorial M32 reporter, mRNA; actives raise or lower the signal;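 note: background control marker of the multiplexed CIS panel rather than a real target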
How it was run: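 Transient MRTU transfection of HepG2; 24 h compound treatment; TriZol RNA, oligo(dT) RT, reporter PCR, 6-FAM primer extension, HpaI cut, CE. Gain/loss of signal vs DMSO.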

[15] = ATG_M_06_CIS: Attagene CIS-FACTORIAL HepG2 Assay for M06 Transcription Factor (Internal Marker) (AID 2282950); settings: HepG2 Attagene CIS-FACTORIAL M06 internal marker reporter; actives raise or lower the signal
How it was run: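 Serves as a background control readout. Transfected HepG2 exposed to compounds for 24 h, then reporter transcripts quantified by fluorescent RT-PCR and capillary electrophoresis. Both directions fitted against DMSO baseline.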

[16] = target: Hypoxia-inducible factor 1-alpha (Homo sapiens) (UniProt Q16665); assay: ATG_HIF1a_CIS: Attagene CIS-FACTORIAL HepG2 Assay for human Hypoxia Inducible Factor 1 (HIF1A) (AID 2282951); settings: HepG2 Attagene cis-factorial HIF1a reporter transcription; actives raise or lower the signal
Hypoxia-inducible factor 1-alpha (Homo sapiens), sequence (Q16665 whole entry, looked up): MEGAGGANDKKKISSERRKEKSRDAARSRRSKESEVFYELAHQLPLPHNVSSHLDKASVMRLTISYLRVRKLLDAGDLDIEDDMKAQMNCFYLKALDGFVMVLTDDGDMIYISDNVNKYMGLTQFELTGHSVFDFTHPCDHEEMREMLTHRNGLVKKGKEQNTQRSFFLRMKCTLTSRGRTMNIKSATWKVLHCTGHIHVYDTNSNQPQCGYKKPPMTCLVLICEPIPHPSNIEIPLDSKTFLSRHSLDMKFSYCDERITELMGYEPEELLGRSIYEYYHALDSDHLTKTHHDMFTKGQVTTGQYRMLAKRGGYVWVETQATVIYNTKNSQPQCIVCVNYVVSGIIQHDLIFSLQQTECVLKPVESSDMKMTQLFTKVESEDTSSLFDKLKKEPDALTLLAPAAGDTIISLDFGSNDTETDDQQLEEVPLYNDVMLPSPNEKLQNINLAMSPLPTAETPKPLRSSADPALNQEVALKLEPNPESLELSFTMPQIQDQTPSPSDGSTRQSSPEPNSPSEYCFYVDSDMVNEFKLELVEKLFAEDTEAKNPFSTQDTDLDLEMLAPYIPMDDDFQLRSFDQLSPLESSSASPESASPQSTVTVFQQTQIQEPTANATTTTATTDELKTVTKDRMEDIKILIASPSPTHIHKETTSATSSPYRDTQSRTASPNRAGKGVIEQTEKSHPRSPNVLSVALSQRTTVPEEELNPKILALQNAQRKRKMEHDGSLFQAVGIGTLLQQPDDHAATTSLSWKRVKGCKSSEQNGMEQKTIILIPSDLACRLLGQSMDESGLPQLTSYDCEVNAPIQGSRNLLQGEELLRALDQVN
How it was run: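 Endogenous-TF cis reporter readout, human HepG2 cells, 24 h incubation; mRNA detected via RT-PCR and capillary electrophoresis fluorescence; DMSO-normalised bidirectional fitting.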

[17] = target: Heat shock factor protein 1 (Homo sapiens) (UniProt Q00613); assay: ATG_HSE_CIS: Attagene CIS-FACTORIAL HepG2 Assay for human Heat Shock Transcription Factor 1 (HSE) (AID 2282953); settings: HepG2 HSE cis-reporter, Attagene RNA transcription; actives raise or lower the signal
Heat shock factor protein 1 (Homo sapiens), sequence (Q00613 whole entry, looked up): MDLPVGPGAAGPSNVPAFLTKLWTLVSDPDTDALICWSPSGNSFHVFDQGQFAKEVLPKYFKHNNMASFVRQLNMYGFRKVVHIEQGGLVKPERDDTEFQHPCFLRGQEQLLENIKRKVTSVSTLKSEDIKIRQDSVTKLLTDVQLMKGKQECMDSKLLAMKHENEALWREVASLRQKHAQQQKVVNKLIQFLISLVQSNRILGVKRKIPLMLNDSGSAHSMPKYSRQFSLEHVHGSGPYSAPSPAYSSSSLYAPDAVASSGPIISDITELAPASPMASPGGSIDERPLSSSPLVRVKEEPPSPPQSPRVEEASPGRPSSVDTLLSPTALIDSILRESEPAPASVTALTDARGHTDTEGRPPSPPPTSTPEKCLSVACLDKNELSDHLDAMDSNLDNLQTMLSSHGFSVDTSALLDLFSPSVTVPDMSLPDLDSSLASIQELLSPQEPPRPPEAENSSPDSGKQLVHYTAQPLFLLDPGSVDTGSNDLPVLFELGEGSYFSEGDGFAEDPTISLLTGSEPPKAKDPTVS
How it was run: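 Endogenous transcription factor activity in transiently transfected HepG2, read as reporter mRNA by RT-PCR with fluorescent capillary electrophoresis after 24 h. Gain or loss of signal fitted versus DMSO baseline.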

[18] = ATG_MRE_CIS: Attagene CIS-FACTORIAL HepG2 Assay for human Metal Responsive Element (MRE) (AID 2282954); settings: HepG2 MRE cis-reporter transcription, Attagene multiplex; actives raise or lower the signal
How it was run: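 RT-PCR/capillary electrophoresis readout of reporter mRNA, 24 h post-dosing, in HepG2 cells transfected with multiplexed cis-regulated reporter constructs. Gain or loss of signal fitted bidirectionally against DMSO baseline.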

[19] = target: Hepatocyte nuclear factor 6 (Homo sapiens) (UniProt Q9UBC0); assay: ATG_HNF6_CIS: Attagene CIS-FACTORIAL HepG2 Assay for human Hepatocyte Nuclear Factor 6 (HNF6) (AID 2282952); settings: HepG2 Attagene cis-factorial HNF6 reporter transcription; actives raise or lower the signal
Hepatocyte nuclear factor 6 (Homo sapiens), sequence (Q9UBC0 whole entry, looked up, the tested form may be a part): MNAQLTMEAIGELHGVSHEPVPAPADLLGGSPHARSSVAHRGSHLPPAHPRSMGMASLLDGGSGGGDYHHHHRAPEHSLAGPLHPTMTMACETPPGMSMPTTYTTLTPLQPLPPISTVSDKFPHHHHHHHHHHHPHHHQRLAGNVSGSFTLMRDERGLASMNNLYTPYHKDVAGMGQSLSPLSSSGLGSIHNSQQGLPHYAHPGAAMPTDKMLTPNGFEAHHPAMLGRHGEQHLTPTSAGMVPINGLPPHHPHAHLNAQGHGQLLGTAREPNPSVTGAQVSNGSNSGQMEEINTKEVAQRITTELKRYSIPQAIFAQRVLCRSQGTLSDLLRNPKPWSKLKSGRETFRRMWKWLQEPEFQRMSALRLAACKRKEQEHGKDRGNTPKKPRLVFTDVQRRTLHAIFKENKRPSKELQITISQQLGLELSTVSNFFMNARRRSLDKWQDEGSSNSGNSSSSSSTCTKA
How it was run: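 Readout: fluorescent reporter-transcript fragments resolved by capillary electrophoresis after RT-PCR, reflecting endogenous factor activity in transfected HepG2. Exposure 24 h. Gain or loss of signal fitted bidirectionally against DMSO.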

Measured: AC50

CCOP(=S)(OCC)SCn1nnc2ccccc2c1=O
active: [3] 9.67 µM | [5] 7.39 µM | [17] 166 µM | [18] 78.5 µM
not listed: [19]
inactive: all other assays above

NC(=O)C(F)(F)C(F)(F)F
not listed: [5]
inactive: all other assays above

CC(Cl)CN(C)C (stereo not given)
not listed: [3] | [17] | [19]
inactive: all other assays above

N#C/C=C/c1ccccc1
not listed: [17]
inactive: all other assays above

NNC(N)=S
not listed: [5]
inactive: all other assays above

ClC1=C(Cl)C2(Cl)C3C(Cl)C(Cl)CC3C1(Cl)C2(Cl)Cl (stereo not given)
active: [2] 52.3 µM | [3] 25.2 µM | [5] 11.2 µM | [11] 17.1 µM | [18] 41.2 µM
not listed: [17] | [19]
inactive: all other assays above
